# Compound activity from PubChem BioAssay.
# Shown are actives, neighbours in structure and some others; about 2.2% of the full set was active somewhere.
# NPR2 activator = GC-B (human) receptor activation; 370,000 compounds, 0.11% hits; HEK293-GC-B cells, CNP EC30, cGMP TR-FRET; 0% at EC30 CNP, 100% saturating CNP; activation, % at 10 µM; AID 1920062; P20594;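 active means activation at 10 µM reaching about 35% in either raw or pattern-adjusted values, limit read from the data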
# proKLK7 act = activates the human kallikrein-7 zymogen. P49862. 370,000 compounds, 0.9% hits. activation, % at 7 µM. purified proKLK7, EDANS-DABCYL substrate fluorescence; 100% is mature enzyme control, 0% vehicle;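 active means activation above the mean of all tested compounds plus 3 SD, computed per campaign excluding outliers beyond control limits, cut at about 13% in these data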
# Target sequence (P49862 whole entry, looked up): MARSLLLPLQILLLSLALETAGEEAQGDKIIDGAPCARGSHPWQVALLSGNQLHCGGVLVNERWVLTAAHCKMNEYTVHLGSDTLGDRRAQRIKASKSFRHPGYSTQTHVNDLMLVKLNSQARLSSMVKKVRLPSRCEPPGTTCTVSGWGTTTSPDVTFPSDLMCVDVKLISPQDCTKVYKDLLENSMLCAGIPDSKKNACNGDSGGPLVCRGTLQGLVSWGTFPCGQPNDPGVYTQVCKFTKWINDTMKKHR
# ADAM17 inh = ADAM17 inhibition, QFRET primary screen; P78536; recombinant ADAM17, EDANS/DABCYL FRET peptide cleavage; AID 720648; 370,000 compounds, 0.83% hits; inhibition, % at 6.95 µM;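 active means inhibition above the mean of compounds lying between control limits plus 3 SD, set per campaign, cut at about 8.5% in these data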;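 further: 0% = DMSO-only wells as the low control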
# ADAM10 inh = ADAM10 inhibition, QFRET primary screen | O14672 | recombinant ADAM10, EDANS/DABCYL FRET peptide cleavage, 3 h | inhibition, % at 7 µM | 370,000 compounds, 0.62% hits;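 active means inhibition above a per-campaign cutoff equal to the mean of compounds falling between control-based bounds plus 3 SD, cut at about 20% in these data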;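 further: 0% = DMSO wells while the 100% control is not disclosed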
# NPR1 activator = GC-A (human) enzyme activation. P16066. HEK293 GC-A cells, cGMP TR-FRET, EC30 ANP; 0% at EC30 ANP, 100% saturating ANP. activation, % at 10 µM. 370,000 compounds, 0.14% hits. AID 1671463; in the data active means activation above about 40%
# ADAM10 confirm = confirmation of inhibitors of human ADAM10. 2,100 compounds, 1% hits. ADAM10 QFRET peptide cleavage, EDANS fluorescence. shares compounds with ADAM10 inh. inhibition, % at 6.95 µM;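 active means inhibition above about 20% chosen separately for each screening run, limit read from the data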;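 further: 0% = DMSO wells and 100% = marimastat wells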
# ADAM17 counter = counter-screen for ADAM10 exosite inhibitors: inhibitors of human ADAM17 | shares compounds with ADAM10 inh | ADAM17 QFRET peptide cleavage, EDANS fluorescence | inhibition, % at 6.95 µM | 2,100 compounds, 0.5% hits | AID 743214;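 active means mean triplicate inhibition above the solvent-only control wells' mean plus 3 SD, cut at about 12% in these data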;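 further: 0% = DMSO wells and 100% = marimastat wells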
# Numbers without * were called inactive; nt = not tested or not shown.
SMILES,NPR2 activator,proKLK7 act,ADAM17 inh,ADAM10 inh,NPR1 activator,ADAM10 confirm,ADAM17 counter
O=C(CCn1nnc(-c2cccs2)n1)N1CCOCC1,-1,0,0,-5,3,nt,nt
CC1=NNC(=O)/C1=C\c1cn(-c2ccccc2)nc1-c1ccccc1,-10,-1,16*,24*,-9,6,2
CC(=O)N1CCC(C(=O)N2CCN(S(=O)(=O)c3ccc(F)cc3)CC2)CC1,1,0,0,0,0,nt,nt
COC(=O)[C@]12C[C@H](CC(=O)N3CCCC3)C(=O)N(Cc3ccc(Cl)cc3Cl)C1=C[C@H](COCc1ccccc1)O[C@@H]2C,0,1,4,6,1,nt,nt
COc1ccc(NS(=O)(=O)c2ccc(-c3ccccn3)s2)cc1,2,0,5,22*,-4,0,0
COc1ccc(C(C)(O)c2nc(-c3cccc(F)c3)cs2)cc1 (stereo not given),-1,1,5,22*,-1,3,0
COc1ccc(/C=N/NC(=O)c2cnccn2)c(OC)c1OC,-3,1,1,8,-2,nt,nt
Cc1ccc(C)c(NS(=O)(=O)c2cc(C(=O)NCCC3=CCCCC3)ccc2C)c1,1,0,7,20*,-4,4,2
COC(=O)c1ccc(CSc2nc3ccccc3c(=O)n2-c2ccccc2)o1,-5,0,4,20*,-8,4,1
Cc1onc(-c2c(F)cccc2Cl)c1C(=O)OCN1C(=O)c2ccccc2C1=O,-6,0,4,-18,-2,nt,nt
COC(=O)[C@]12C[C@H](CC(=O)NCc3cccc(C(F)(F)F)c3)C(=O)N(Cc3ccc4c(c3)OCO4)C1=C[C@H](C(C)C)O[C@@H]2C1CC1,-4,0,8,20*,-6,7,3
CC(=O)N[C@@H](Cc1c[nH]c2ccccc12)C(=O)OCc1cc(C(F)(F)F)cc(C(F)(F)F)c1,2,0,3,24*,-5,-1,-1
Cc1onc(-c2ccccc2Cl)c1C(=O)Nc1nnc(Cc2ccc(Cl)cc2)s1,2,-1,8,23*,1,5,1
Nc1nc(-c2ccc(Cl)cc2)c(S(=O)(=O)c2ccccc2)s1,-2,0,8,20*,-6,0,0
COC(=O)[C@]12C[C@H](CC(=O)NCCCN3CCCC3=O)C(=O)N(Cc3ccccc3)C1=C[C@H](COCc1ccccc1)O[C@@H]2C,2,0,1,5,-1,nt,nt
O=C(CN1c2ccccc2Sc2ccccc21)N/N=C/c1ccccc1,-2,0,1,4,-3,nt,nt
COc1ccc(/C(C)=N/NC(=O)Cc2cc(=O)[nH][nH]2)cc1OC,8,0,0,0,4,nt,nt
CCOC(=O)c1c(-c2ccc(C)o2)csc1NC(=O)CSc1nnc(C)s1,6,0,-2,2,3,nt,nt
C[C@H](CO)N1C[C@H](C)[C@H](CN(C)S(=O)(=O)c2cccc(F)c2)OCc2ccccc2-c2c(n(C)c3ccccc23)C1=O,3,0,1,15,-2,nt,nt
CSc1ccc(OC2CCCCC2NS(=O)(=O)c2ccc(Cl)cc2)cc1 (stereo not given),-7,0,7,28*,-10,9,3
COc1cccc(CNc2ccc(Br)cn2)c1O,-8,0,5,25*,-10,0,0
NC(=O)C1CCN(c2nc(-c3ccc4c(c3)OCCCO4)cs2)CC1,-5,nt,1,2,-3,nt,nt
CCOC(=O)[C@]12CCCCC/C=C\1N(Cc1ccc(OC)cc1)C(=O)[C@H]2CC(=O)NCC12CC3CC(CC(C3)C1)C2,-1,0,3,8,-6,nt,nt
CCOC(=O)N1CCN(C(=O)CSCC(=O)Nc2nc(-c3ccc(OC)cc3)cs2)CC1,2,0,2,9,-2,nt,nt
C=CCN1C(=O)[C@@H](CC(=O)NCCCN2CCCC2=O)[C@]2(C(=O)OC)CCCCC=C12,3,0,0,-1,3,nt,nt
SMILES,NPR2 activator,proKLK7 act,ADAM17 inh,ADAM10 inh,NPR1 activator,ADAM10 confirm,ADAM17 counter
COc1ccc([C@@H]2[C@@H]3C(=O)N(C(C)(C)C)C(=O)[C@@H]3[C@]3(Cc4ccccc4)C(=O)N(c4ccccc4)C(=O)N23)cc1,0,0,-2,5,0,nt,nt
COC(=O)C1CN(Cc2ccc(C)cc2)CCS(=O)(=O)N1Cc1cn(Cc2ccc(Cl)cc2)nn1 (stereo not given),-15,1,3,8,-7,nt,nt
COc1ccc(S(=O)(=O)NCc2ccccn2)cc1Br,0,0,5,23*,5,-2,0
O=C1C(=O)N(C2CCCC2)C(=O)N1Cc1c(F)cccc1Cl,9,0,-1,21*,2,2,0
O=C(CSc1nnc(COc2ccc(F)cc2)o1)N1c2ccccc2CCc2ccccc21,-2,0,8,20*,-5,7,2
CC1CCC2(CCC(=O)N2CCCOC(=O)NC(C)(C)C)CC1 (stereo not given),4,0,-4,-11,0,nt,nt
O=c1[nH]c(C2CCN(S(=O)(=O)c3ccc(F)cc3)CC2)nc2c1nnn2Cc1ccc2c(c1)OCCO2,-2,0,1,23*,8,2,1
COC(=O)c1ccc(CSc2nc3ccccc3c(=O)n2-c2ccc(OC)c(OC)c2)o1,18,-2,-1,8,12,nt,nt
CCOc1ccc(CC(=O)NNC(=S)Nc2ccccc2)cc1Br,6,0,1,20*,3,1,-1
Cc1cc(-c2ccccc2)n[nH]1,5,-1,1,-8,5,nt,nt
COc1ccc(C(=O)/C=C(\Nc2ccc(F)cc2)c2ccc(OC)cc2OC)c(OC)c1,-2,0,-4,-4,0,nt,nt
O=S1(=O)c2c(cccc2N2CCSCC2)Oc2ccccc2CN1Cc1cn(Cc2cccc(C(F)(F)F)c2)nn1,0,-5,3,2,-1,nt,nt
NC(=O)[C@@H]1CC2(CC(c3cccc(NC(=O)CC(c4ccccc4)c4ccccc4)c3)=NO2)CN1C(=O)COc1ccc(Cl)cc1 (stereo not given in full),13,0,8,23*,0,14,4
Cc1ccc(S(=O)(=O)NC2c3cccc4cccc(c34)C2Sc2nncn2C)cc1 (stereo not given),-1,0,3,-7,-7,nt,nt
C#CCNC(=O)C[C@H]1C(=O)N(CCc2ccc(Cl)cc2)C2=CCCC[C@@]21C(=O)OCC,0,0,-2,-3,1,nt,nt
O=[N+]([O-])c1ccc(-c2cnc(SCc3ccccc3Cl)[nH]2)cc1,-2,0,1,20*,6,5,2
CCOC(=O)CSc1nc2ccccc2c(=O)n1Cc1ccco1,0,0,-4,1,-3,nt,nt
C[C@@H]1CN([C@H](C)CO)C(=O)c2cc(NC(=O)Nc3ccccc3)ccc2O[C@@H](C)CCCCO[C@H]1CN(C)S(=O)(=O)c1ccc(F)cc1,-1,nt,8,20*,-1,6,2
